The values that follow come from PubChem BioAssay AID1851 (National Center for Advancing Translational Sciences (NCATS), 2009).

The term AC50 denotes the concentration at which the activity in the assay is half-maximal.

SMILES strings stand for the structures. Where “and” joins values, the source holds several entries; their conditions need not be identical. Equal entries are not always repeated. About 4,000 (25%) of roughly 16,000 compounds were called active. Another 26% or so got no clear call; they are omitted. Calls come from the whole dose curve; as a rule, active = well fitted curve in the direction sought with a large enough effect; inconclusive = small, poorly fitted or top-dose-only effect, or effect the other way; inactive = no such curve, though single readings can be large or run the other way. A selection follows.
% is set by controls: 0 for no effect and ±100 for the full control effect.

The target in this assay is Cytochrome P450 2C9 (Homo sapiens) (UniProt P11712). As to the kind of experiment: Cytochrome panel assay with activity outcomes. Particulars: recombinant CYP, pro-luciferin dealkylation, luminescence, p450-cyp2c9; series mostly up to 57.1 µM.
Sequence of Cytochrome P450 2C9 (Homo sapiens) (P11712 whole entry, looked up): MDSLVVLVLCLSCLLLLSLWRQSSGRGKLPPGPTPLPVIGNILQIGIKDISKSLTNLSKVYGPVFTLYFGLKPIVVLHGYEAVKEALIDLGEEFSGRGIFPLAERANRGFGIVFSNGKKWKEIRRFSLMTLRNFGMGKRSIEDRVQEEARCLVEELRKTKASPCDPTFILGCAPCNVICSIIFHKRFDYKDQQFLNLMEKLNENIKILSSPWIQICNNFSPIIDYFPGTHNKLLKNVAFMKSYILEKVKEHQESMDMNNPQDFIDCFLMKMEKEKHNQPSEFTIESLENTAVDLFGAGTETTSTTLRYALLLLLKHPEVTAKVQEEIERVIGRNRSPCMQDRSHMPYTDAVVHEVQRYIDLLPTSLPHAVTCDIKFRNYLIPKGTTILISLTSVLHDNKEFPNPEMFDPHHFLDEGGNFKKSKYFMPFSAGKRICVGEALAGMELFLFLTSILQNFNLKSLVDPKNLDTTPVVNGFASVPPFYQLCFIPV
As to `CC(=O)OC[C@@H]1O[C@@H](O/N=C2/C[C@@H](O)[C@@H](O)[C@@H]3[C@H]4C(=O)N(c5ccc(F)cc5F)C(=O)[C@@H]4CC[C@@H]23)[C@H](OC(C)=O)[C@H](OC(C)=O)[C@@H]1OC(C)=O`, the activity, negative = inhibition is 18.5% [at 11.4 µM] (inactive).

With `COc1ccccc1C(=O)NCCn1cc(SCC(=O)Nc2nnc(C)s2)c2ccccc21`, the AC50 was 2.24 µM (active).

In the case of `COc1ccc(NC(=O)N2CC3(CCN(S(=O)(=O)c4ccccc4)CC3)C2)cc1`, the AC50 entry is “inactive”.

For `O=C(C1CCC(=O)N1Cc1ccccc1Cl)N1CCN(c2cccc(Cl)c2)CC1` (centres undefined), the AC50 is 15.8 µM (active).

As for `O=C(O)C1CC2(C1)CC(C(=O)O)C2` (centres undefined), the activity, negative = inhibition is -3% [at 11.4 µM] (inactive).

Turning to `COc1ccc(CN(C(=O)Cc2cccs2)C(C(=O)NC2CCCC2)c2ccncc2)cc1` (centres undefined), the AC50 was 5.01 µM (active).

Take `COc1c(O)ccc2c1CN1CCc3cc4c(cc3[C@@H]1C2)OCO4`: the activity, negative = inhibition was 1.47% [at 11.4 µM] (inactive).

Take `N[C@H](CCC(=O)N[C@H](CSN=O)C(=O)NCC(=O)O)C(=O)O`: the AC50 is 5.01 µM (active).

Take `N#Cc1cccc(NC(=O)N2CCC3(CC2)CCN(C(=O)c2cccc(F)c2)CC3)c1`: the AC50 entry was “inactive”.

As to `CCOC(=O)c1ccc(NC(=O)COc2ccccc2OC)cc1`, the AC50 is 17.8 µM (active).

Regarding `O=C(c1cc2sccc2n1Cc1ccccc1)N1CCN(c2nc3ccccc3s2)CC1`, the AC50 was 2.82 µM (active).

`N#Cc1cccc(-c2nc(N3CCNCC3)c3ccccc3n2)c1`: the activity, negative = inhibition is 11.8% [at 2.29 µM] (inactive).

Regarding `Cc1noc(C)c1C(=O)N1CCC2(CCN(C(=O)NC(C)C)CC2)CC1`, the AC50 result was “inactive”.

`Cc1cc(C)c(C#N)c(Oc2ccccc2)n1`: the AC50 entry is “inactive”.

Turning to `Cc1cccc(OCCn2c(-c3ccco3)nc3ccccc32)c1`, the AC50 is 1.78 µM (active).

Take `COCC(=O)N1CCC2(CC1)CCN(C(c1ccccc1)c1ccccc1)CC2`: the AC50 entry is “inactive”.

For `Cn1cnc2c(NC3CCCC3)ncnc21`, the AC50 entry was “inactive”.

With `CN(C)c1ncc2nc(-c3ccc(F)cc3)c(=O)n(CCc3ccccc3)c2n1`, the AC50 result was “inactive”.

Take `N#Cc1c(-c2cccs2)nc(SCC(=O)c2cccs2)[nH]c1=O`: the AC50 is 0.708 µM (active).

As for `NC(=O)N1c2ccccc2C=Cc2ccccc21`, the AC50 result is “inactive”.

On to `FC(F)(F)c1cnc(N2CCC(=NOCc3ccc(Cl)cc3)CC2)c(Cl)c1`, for which the AC50 result is “inactive”.

Regarding `CCCc1[nH]nc2c1C(c1ccncc1)C(C#N)=C(N)O2` (centres undefined), the AC50 was 2.51 µM (active).

Consider `CN(C)Cc1ccccc1-c1cc(NCc2cccs2)ncn1`, for which the activity, negative = inhibition was 12.8% [at 2.29 µM] (inactive).

Take `COC(=O)CSC(C(=O)Nc1ccc(C)c(C)c1)c1ccccc1` (centres undefined): the AC50 was 1.78 µM (active).

As to `CC(=O)n1nc(-c2ccco2)nc1N`, the AC50 entry is “inactive”.

As for `COc1cc(C(=O)OC(C)C(=O)Nc2ccc3c(c2)OCO3)ccc1OCc1c(C)noc1C` (centres undefined), the AC50 is 11.2 µM (active).

Take `COc1cc(CN2CCCCC2)cc2cc(C(=O)O)c(=O)oc12`: the activity, negative = inhibition was 15.6% [at 11.4 µM] (inactive).

Consider `CC1(C)CC2(CCO1)OC(=O)CC2C(=O)NCCc1ccccc1` (centres undefined), for which the AC50 entry was “inactive”.

Consider `C=CCSc1ccsc1C(=O)O`, for which the AC50 entry was “inactive”.

Regarding `Cc1cccc(NC(=O)N(Cc2nc3ccccc3c(=O)[nH]2)C2CCCC2)c1`, the AC50 was 5.62 µM (active).

As to `CC(=O)ON(C(C)=O)S(=O)(=O)c1ccc(Cl)cc1`, the AC50 entry is “inactive”.

With `Cc1cc(NC(=O)c2nn(C)c(C)c2[N+](=O)[O-])no1`, the AC50 result is “inactive”.

Take `N[C@H](Cn1ccc(=O)n(Cc2ccccc2C(=O)O)c1=O)C(=O)O`: the AC50 result was “inactive”.

With `Cc1cc(C(=O)N[C@H](c2ccccc2)[C@@]2(C)C[C@@H]2[C@@H](C)C(=O)Nc2ccc3ccccc3c2)n(C)n1`, the concentration at half-maximal activity (AC50) is 7.94 µM (active).

Consider `CS(=O)(=O)Nc1cccc(-c2ccc3ncnc(NC4CCNCC4)c3c2)c1`, for which the activity, negative = inhibition is -5.87% [at 2.29 µM] (inactive).

On to `NCCCCCCCCCCNS(=O)(=O)c1cccc2c(Cl)cccc12`, for which the AC50 is 0.0501 µM (active).

Consider `C/C(=N\N=C(c1ccccc1)c1ccccc1)c1cccs1`, for which the AC50 was 0.708 µM (active).

Turning to `CC1(CC(=O)O)O[C@H]2CCCCC[C@H]2O1` (some centres undefined) (tested in a mixture with another compound), the activity, negative = inhibition is 1.04% [at 11.4 µM] (inactive).

For the compound `COC(=O)N1CCC2(CCCN(Cc3ccc(C#N)cc3)C2)CC1`, the AC50 is 12.6 µM (active).

As for `CC(=O)[C@H]1CC[C@H]2[C@@H]3C=CC4=CC(=O)CC[C@@]4(C)[C@H]3CC[C@]12C`, the AC50 result was “inactive”.

Consider `Nc1ccccc1C#Cc1ccccc1`, for which the AC50 was 7.94 µM (active) and 14.1 µM (active).

As for `Cc1ccc(C(=O)C2CCNCC2)cc1`, the AC50 entry was “inactive”.

Consider `COc1ccccc1CN1CCCC2(CCN(C(=O)c3cccn3C)CC2)C1`, for which the AC50 entry is “inactive”.

Take `CCNc1ncc2nc(-c3ccc(F)cc3)c(=O)n(-c3ccc(OC)cc3)c2n1`: the AC50 entry was “inactive”.

Take `Cc1cc(C)cc(OCC(=O)NNC(=O)c2cc(C)[nH]n2)c1`: the AC50 was 28.2 µM (active).

Take `COc1cccc(Nc2ncc3nc(-c4cccs4)c(=O)n(-c4ccccc4)c3n2)c1`: the AC50 entry is “inactive”.

For the compound `C[C@@](N)(C(=O)O)c1ccc(P(=O)(O)O)cc1`, the AC50 entry is “inactive”.

Consider `Oc1ccc(Cn2c(-c3ccc(O)cc3)nc3ccccc32)cc1`, for which the activity, negative = inhibition was 9.3% [at 11.4 µM] (inactive).

Turning to `O=C(Oc1oc(-c2ccco2)nc1C=Nc1ccc(Cl)cc1)c1ccco1`, the AC50 result is “inactive”.

On to `O=S1(=O)CCN(c2ccccc2CC(c2c[nH]c3ccccc23)c2c[nH]c3ccccc23)CC1`, for which the AC50 was 3.16 µM (active).

For `Nc1nc(C(=O)O)c(N=Nc2ccccc2)c(=O)[nH]1`, the activity, negative = inhibition was -0.919% [at 11.4 µM] (inactive).

In the case of `Cc1c2cccc(Sc3ccccc3)c2c2c3c(cccc13)[S+](c1ccccc1)C2` (centres undefined), the AC50 was 2.51 µM (active).

For the compound `CN(C)CC[C@H](c1ccc(Br)cc1)c1ccccn1`, the AC50 entry was “inactive”.

In the case of `CO[C@@H]1COC(=O)[C@H]2CCCN2C(=O)[C@@H](C)COC(=O)[C@H](COCc2ccccc2)NC(=O)C/C=C\[C@H]1C`, the activity, negative = inhibition was 10.5% [at 11.4 µM] (inactive).

`COc1ccc2[nH]cc(CCNc3cc(-c4ccccc4C)ncn3)c2c1`: the activity, negative = inhibition is -17.1% [at 2.29 µM] (inactive).

With `CN(C)CCC=C1c2ccccc2C=Cc2ccccc21`, the AC50 result was “inactive”.

Consider `O=C(Nc1ccc(Br)cc1)c1ccc(CSC2=NCCS2)cc1`, for which the AC50 is 7.08 µM (active).

As to `CC(=O)c1ccc(NC(=O)C2(c3ccccc3)CCOCC2)cc1`, the AC50 was 5.01 µM (active).

For the compound `O=C(O)CN1CCN(Cc2ccc(F)cc2Cl)C1=O`, the AC50 is 0.316 µM (active).

With `FC(F)Sc1ccc(N=C2NN=C(c3ccc4c(c3)OCCO4)CS2)cc1`, the AC50 is 22.4 µM (active).

Regarding `Cc1cccc(Cn2ncc(Cl)c(Cl)c2=O)c1`, the AC50 entry was “inactive”.

As to `Cn1c(=O)c2[nH]c(-c3ccccc3)nc2n(C)c1=O`, the AC50 result is “inactive”.

In the case of `NCCNS(=O)(=O)c1cccc2cnccc12`, the AC50 entry was “inactive”.

With `O=C(c1cnccn1)N1CCC2(CC1)CN(c1cccc(-c3ccccc3)c1)C2`, the AC50 result is “inactive”.
